# Results: PubChem BioAssay AID1347434 (National Center for Advancing Translational Sciences (NCATS), 2020)
# Screen size: about 1,200 compounds; about 30 (2%) were called active. Roughly 23% stayed inconclusive and do not appear here. The sample as a whole holds a higher share of actives than the screen did. A number with no mark means an inactive call. Calls follow the shape of the dose curve; as a rule, active = well fitted inhibition curve with a large enough effect; inconclusive = small, poorly fitted or top-dose-only effect; inactive = flat fitted curve, though single readings scatter.
# Target: Single-stranded DNA cytosine deaminase (Homo sapiens) (UniProt Q9GZX7)
# Assay: Confirmatory qHTS assay for inhibitors of Activation Induced Cytidine Deaminase (AID): AID signals
# Conditions: recombinant AID, FRET deamination/UDG coupled fluorescence, 4 h; series mostly up to 115 µM; activity, negative = inhibition: at the top concentration
# Source text: Assay Provider (PI) Patricia Gearhart Ph.D. National Institute on Aging National Institute of Health (NIH), Bethesda, MD Assay Provider (PI) Rahul Kohli Ph.D. Perelman School of Medicine University of Pennsylvania, Philadelphia, PA Activation-Induced Deaminase (AID) is a cytosine deaminase which converts cytosine into uracil within stretches of ssDNA. The presence of uracil in DNA initiates a cascade of mutagenic DNA repair to introduce point mutations and DNA double strand breaks. Specific targeting of AID to the immunoglobulin heavy chain loci (Igh) promotes mutagenesis in the antibody variable region for somatic hypermutation (SHM) or switch regions leading to class switch recombination (CSR). However, AID also plays a role in accumulating unnecessary mutations across the genome. Mis-targeting of AID results in the initiation of tumor development and leads to greater drug resistance among cancer cells when continually expressed. To identify an AID inhibitor, a small molecule library will be screened in collaboration with NCATS core facility at NIH. To confirm biological function, inhibitors will be examined in an in vitro murine B-cell activation assay and subsequent secondary validation screens. Top molecules will be further screened to identify inhibitory efficacy against a wild type primary splenocytes assay. Using these approaches, we hope to identify a small molecule with great efficacy and low toxicity for use as a molecular probe to further characterize AID's intricacies, or even as a therapeutic. A FRET based analysis of cytosine deamination, was developed to identify potential inhibitors of AID catalytic activity. This screen has two signal output, Read 1 evaluates the AID inhibition response. The second readout (Read 2) evaluates UDG response and is uses as a counterscreen to exclude false positive inhibitors. Inhibition in AID and inactivity in the UDG signal is the desired outcome for this assay.
# PROTOCOL TABLE SEQUENCE No. (e.g., 1, 2, 3, etc.); […] (e.g., Cells, Incubation, Reagent, etc.); VALUE; DESCRIPTION 1a; Reagent; 3 uL; [4/3x] 1 uM AID/2.67 U/mL UDG 1b; Reagent; 3 uL; 2 U/mL UDG 1c; Reagent; 3 uL; 1 uM AID 2a; Compound; 46 nL; Follow-up plates (0.64 uM - 10 mM) 2b; Control; 46 nL; ATA (16.4 nM - 10 mM) 3; Time; 10 min; incubation at room temperature 4; Reagents; 1 uL; [4x] 250 nM DJC20 / 250 nM DJC23 [Substrate] 5; Time; 4 hr; incubation at room temperature 6; Reagent; 4 uL; [2x] 250 mM NaOH 7; Time; 15 sec; centrifuge at 1000 rpm 8; Time; 30 min; incubation at room temperature 9a; Detection; fluorescence (Read 1: AID); EnVision (PerkinElmer) plate reader, 540 excitation and 590 emission filters 9b; Detection; fluorescence (Read 2: UDG); EnVision (PerkinElmer) plate reader, 560 excitation and 665 emission filters NOTES (numbers refer to sequence above) 1a; Reagents were dispensed in a medium-binding black solid-bottom Greiner plates (789176F) using a BioRptr liquid dispenser. Dispense 3 uL of [4/3x] 1 uM AID (provided by Kohli lab) and [4/3x] 2 U/mL UDG (NEB M0280L) into columns 1, 2, 5 to 48. 1b; Dispense 3 uL of [4/3x] 2 U/mL UDG into column 3. 1c; Dispense 3 uL of [4/3x] 1 uM AID into column 4. 2a; Compound ([…] [uM]: 0.64; 3.2; 16; 80; 400; 2,000; 10,000; 20,000) double pin-transferred (Dip Factor = 2) using the Kalypsys (Wako USA) pintool equipped with a 1536 pinhead for a final concentration range of 7.32 nM - 114 uM. 2b; 10 mM Aurintricarboxylic Acid (Sigma A1895) (ATA, 8-point, n = 2, 1:2.5 dilution in column 2) double pin-transferred (Dip Factor = 2) using the Kalypsys (Wako USA) pintool equipped with a 1536 pinhead for a [final] range of 186 nM - 114 uM. 3; Room temperature incubation. 4; Dispense 1 uL of substrate mixture from the Kohli lab [4x] […] DJC20 and [4x] 250 nM DJC23 into columns 1 to 48 . 5; Room temperature incubation. 6; Dispense 4 uL of […] [2x] 250 mM NaOH into columns 1 to 48. 7; Centrifugation step to remove bubbles. […]
# % is scaled to controls: 0 for no effect and ±100 for the full control effect; potency is read from the fitted curve at half-maximal effect.
# Single-stranded DNA cytosine deaminase (Homo sapiens), sequence (Q9GZX7 whole entry, looked up): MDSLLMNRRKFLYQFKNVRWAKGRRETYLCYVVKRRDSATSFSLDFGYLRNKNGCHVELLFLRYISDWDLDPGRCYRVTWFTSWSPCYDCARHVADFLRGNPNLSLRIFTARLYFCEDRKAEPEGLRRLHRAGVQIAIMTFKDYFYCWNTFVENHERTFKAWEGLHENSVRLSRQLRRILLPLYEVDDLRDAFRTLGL
Compound,Potency,"activity, negative = inhibition [%]"
Cc1cccc(-c2nc(CN3C(=O)CN=C(c4ccccc4)c4ccccc43)c(C)o2)c1,–,-12
O=C(Nc1cc(C(F)(F)F)cc(C(F)(F)F)c1)c1cccn(Cc2ccccc2Cl)c1=O,–,-4.96
NCC(O)c1cc(O)c(O)cc1F (stereo unspecified),–,25.8
COc1ccc2c(c[n+](C)c3c4cc5c(cc4ccc23)OCO5)c1OC,17.8 µM (active),–
O=C(c1ccc2c(c1)N(Cc1ccc(F)cc1)C(=O)c1ccccc1S2)N1CCC2(CC1)OCCO2,–,-3.59
CC(=O)c1c(O)c(C)c(O)c(Cc2c(O)c3c(c(C(=O)/C=C/c4ccccc4)c2O)OC(C)(C)C=C3)c1O,14.1 µM (active),–
Cc1ccc(NC(=O)N(Cc2ccc3c(c2)OCO3)C2CCN(Cc3ccccc3)CC2)cc1C,–,-20.4
NC(Cc1cc(O)c(O)cc1O)C(=O)O (stereo unspecified),22.4 µM (active),–
CCCC1=Nc2cc(C(=O)NCCCN(CC)CC)ccc2Sc2ccccc21,–,1.24
Cc1cccc(CN2C(=O)CN=C(c3ccccc3)c3cc(Cl)ccc32)c1,–,-12.3
Cc1c(C(c2ccc(Cl)cc2Cl)c2c(O)c3ccccc3oc2=O)c(=O)n(-c2ccccc2)n1C (stereo unspecified),–,-5.38
CN1CC[C@@]2(C)c3cc(O)ccc3N(C)C12 (stereo partly specified),22.4 µM (active),–
O=S1(=O)N(CCN2CC=C(c3c[nH]c4cc(F)ccc34)CC2)c2cccc3c2N1CCC3,–,8.33
Cc1ccccc1CN1C(=O)C(C)N=C(c2ccccc2)c2ccccc21 (stereo unspecified),–,-4.23
Cc1ccccc1CN1C(=O)CN=C(c2ccccc2)c2cc(Cl)ccc21,–,-6.78
COc1cc(C(c2c(O)c3ccccc3oc2=O)c2c(C)n(C)n(-c3ccccc3)c2=O)ccc1O (stereo unspecified),–,12
